# From PubChem BioAssay
# LMNA splice mod – qHTS Assay for Modulators of Lamin A Splicing | HeLa LMNA splicing GFP/RFP minigene ratio, 48 h | Potency, µM (titrated, usually from 46.1 µM), for the others: at the highest dose ratio change, negative = inhibition, usual class: inhibitors | actives 0.01% (n = 200,000) | AID 1487, 2009; active = well fitted inhibition curve with a large enough effect in the signal ratio, with a control signal flat, not every such curve was filed as active; inconclusive = small, poorly fitted or top-dose-only effect, or effect the other way, or a change in a side signal; the % refers to the signal ratio; note: potency is the fitted concentration of half-maximal effect
#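 Read-out is the ratio of GFP to DsRed2 object intensity, acquired by 488 nm laser-scanning cytometry on HeLa lamin A-EGFP minigene reporter cells. Compound incubation 48 hrs at 37 °C in Opti-MEM with 2% FBS; DMSO 0.5% final.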
# PNC assembly inh – High Content Assay for Compounds that inhibit the Assembly of the Perinucleolar Compartment. PC3M PTB-GFP, PNC prevalence imaging, 16 h; active compounds read low. activity change (PNC), negative = inhibition, % at 10 µM. actives 3.1% (n = 140,000). AID 2417, 2010;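 active = readout at or below -70, meaning at least 70% loss of cells showing the perinucleolar compartment, a nuclear body marking cancer cells; inconclusive = readout between -30 and a set limit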;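 note: plate controls were DMSO wells for no effect and camptothecin positive control wells for full effect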
#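 Compounds are pinned in duplicate onto adhered PC3M cells stably expressing GFP-tagged PTB and incubated 16 h at 37 C. Cells are then fixed, nuclei stained with Hoechst, and PNC-positive cells counted.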
# HPGD inh – qHTS Assay for Inhibitors of HPGD (15-Hydroxyprostaglandin Dehydrogenase) | 15-hydroxyprostaglandin dehydrogenase [NAD(+)] (Homo sapiens), P15428 | Potency, µM, inactives show at the highest dose activity change, negative = inhibition, usual class: inhibitors | actives 4.3% (n = 150,000) | AID 894, 2007 | purified HPGD, NADH fluorescence kinetic, PGE2 substrate; note: potency is the fitted concentration of half-maximal effect
# Target sequence (P15428 whole entry, looked up): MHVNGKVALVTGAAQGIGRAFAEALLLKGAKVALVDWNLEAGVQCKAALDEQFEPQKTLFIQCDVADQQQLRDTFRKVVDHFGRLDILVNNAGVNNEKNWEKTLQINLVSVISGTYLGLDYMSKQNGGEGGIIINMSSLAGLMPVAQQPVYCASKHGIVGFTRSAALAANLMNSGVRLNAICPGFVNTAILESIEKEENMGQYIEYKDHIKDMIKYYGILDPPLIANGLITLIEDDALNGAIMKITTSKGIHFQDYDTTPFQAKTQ
#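 20 nM HPGD preincubated 15 min at room temperature with compound in 50 mM Tris-HCl pH 8, 0.01% Tween 20. Started with 1 mM NAD+ and 30 uM prostaglandin E2; NADH fluorescence (360/450 nm) read 5 times over 30-s intervals, last minus first.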
# ALDH1A1 block – qHTS Assay for Inhibitors of Aldehyde Dehydrogenase 1 (ALDH1A1) | Purified ALDH1A1, NADH fluorescence, propionaldehyde substrate | Potency, µM (series often up to 75.3 µM), without a hit: at the top dose activity, negative = inhibition, usual class: inhibitors | actives 7.3% (n = 220,000) | AID 1030, 2008;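 note: potency is the fitted concentration of half-maximal effect; plate controls were no enzyme wells and a reference inhibitor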
# Target sequence (P00352 whole entry, looked up): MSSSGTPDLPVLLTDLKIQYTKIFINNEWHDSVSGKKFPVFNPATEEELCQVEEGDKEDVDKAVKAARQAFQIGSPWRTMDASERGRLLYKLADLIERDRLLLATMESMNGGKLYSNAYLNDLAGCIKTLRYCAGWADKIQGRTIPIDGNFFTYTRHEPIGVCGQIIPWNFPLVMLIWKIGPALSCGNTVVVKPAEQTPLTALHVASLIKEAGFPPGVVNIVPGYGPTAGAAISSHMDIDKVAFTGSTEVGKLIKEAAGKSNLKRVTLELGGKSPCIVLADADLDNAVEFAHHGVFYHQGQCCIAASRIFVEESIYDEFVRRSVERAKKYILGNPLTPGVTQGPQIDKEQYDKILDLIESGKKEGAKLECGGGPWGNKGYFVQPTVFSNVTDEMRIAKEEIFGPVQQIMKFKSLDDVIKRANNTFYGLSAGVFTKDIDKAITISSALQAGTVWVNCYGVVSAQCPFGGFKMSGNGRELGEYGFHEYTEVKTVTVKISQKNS
# ALOX12 inhib – qHTS Assay for Inhibitors of 12-hLO (12-human lipoxygenase) | Polyunsaturated fatty acid lipoxygenase ALOX12 (Homo sapiens), P18054 | purified 12-hLO, xylenol orange hydroperoxide absorbance | Potency, µM (top dose mostly 57.1 µM), for inactives: at the highest dose activity change, negative = inhibition, usual class: inhibitors | actives 0.12% (n = 150,000) | AID 1452, 2008; active = well fitted inhibition curve with a large enough effect; inconclusive = small, poorly fitted or top-dose-only effect; note: potency is the fitted concentration of half-maximal effect; nearly all actives have a fitted effect of over 55% in size
#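 Hydroperoxide output read as Fe(III)-xylenol orange absorbance, 573-to-405 nm ratio, after 30 min reaction with 40 uM arachidonic acid. Enzyme: 150 nM purified human 12hLO, 15 min compound preincubation; 25 mM Hepes pH 7.0, room temperature.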
# Active calls of the source: *; ? = inconclusive; · = not tested or not shown; [ ] = remark or other dose. The list is not random: actives were taken first. Their share in the collection is about 10%. Unless noted, calls come from the whole dose curve; as a rule, active = well fitted inhibition curve with a large enough effect (not every such curve was filed as active); inconclusive = small, poorly fitted or top-dose-only effect, or another doubt; inactive = no such curve, though single readings can be large or run the other way. Unless noted, % is set by controls: 0 for no effect and ±100 for the full control effect.
SMILES,LMNA splice mod,PNC assembly inh,HPGD inh,ALDH1A1 block,ALOX12 inhib
O=C(O)c1cc(-c2ccc(-c3ccccc3)cc2)nc2cc3ccccc3cc12,·,·,-18.1%,-6.8%[13.5 µM],-3.8%[11.4 µM]
COc1ccc(-c2nc3ccccc3c(=O)n2NC(=O)Cc2ccccc2)cc1,2.7%,27.7,-1.5%,?,1.3%
CCc1cccc(C)c1NC(=S)NCC(c1cccnc1)N1CCOCC1 (configuration not stated),-4.8%,38.2,-6.8%,-2.2%,0.2%
CCOc1ccc(NC(=O)CN2CCN(C3c4ccccc4-c4ccccc43)CC2)cc1,-4.4%,7.4,-17.2%,11.2µM*,-4.6%
O=C(COc1cccc(Cl)c1)N1CCC(c2nc3ccccc3s2)CC1,12.9%[46 µM],·,·,·,·
O=C(NCCCO)C(=O)NCC(c1ccc2c(c1)OCO2)N1CCOCC1 (configuration not stated),-9.3%[46 µM],·,·,·,·
O=C(CCCOc1ccc(Cl)cc1Cl)Nc1ccncc1,?,11.2,14.1µM*,?,-12.6%
Cc1cc(NC(=O)/C=C/C(=O)N(CC(=O)NC2CCCC2)c2cccc3ccccc23)no1,?,·,·,2µM*,·
O=C(CN1CCC(C(O)(c2ccccc2)c2ccccc2)CC1)Nc1cc(Cl)ccc1Cl,-22.0%,-100.0*,-11.8%,?,14.1%
O=C(Nc1nnc(COc2ccc(Cl)cc2)s1)c1ccc([N+](=O)[O-])cc1,6.4%,?,-7.3%,0.8%,2.1%
COc1ccc(CN(Cc2ccc(C(=O)O)cc2)C(=S)Nc2ccccc2F)cc1OC,-7.6%[46 µM],·,·,12.6µM*,·
CCN(CC)C(=O)c1sc2c(c1C)c(=O)n(-c1ccccc1)c(=O)n2CC(=O)N(CC)c1cccc(C)c1,6.5%[46 µM],·,·,·,·
COc1cc(SC)ccc1C(=O)Nc1ccon1,-14.4%,?,-23.3%,20µM*,1.6%
Cc1ccc(S(=O)(=O)NC(C)CCc2ccccc2)cc1 (configuration not stated),8.7%,21.3,-6.5%,25.1µM*,-2.5%
Cc1ccc(CNC(=O)C23CN(Cc4ccccc4)CC2C(c2ccc([N+](=O)[O-])cc2)=NO3)cc1 (configuration not stated),?,?,-13.6%,?,-9.8%
O=C(COC(=O)C1(c2ccccc2F)CCCC1)Nc1ncc(C(F)(F)F)cc1Cl,-0.8%,-109.0*,-8.5%,?,-4.4%
Cc1ccc(S(=O)(=O)NCCCCCC(=O)Nc2nccs2)cc1,-12.6%,32.4,-5.9%,15.8µM*,-18.0%
COc1ccc(N2CCn3c2nc2c3c(=O)n(CCc3ccccc3)c(=O)n2C)c(OC)c1,-4.3%,16.8,-1.6%,?,-5.1%
Cc1ccc(S(=O)(=O)C2(C(=O)N3CCN(C4CCCCC4)CC3)CC2)cc1,3.3%,27.3,-4.4%,-1.7%,27.9%
CCc1nnc(NC(=O)c2ccc(S(=O)(=O)N(CC)Cc3ccccc3)cc2)o1,-25.4%,-20.2,·,17.8µM*,-25.5%
Cc1ncoc1C(=O)Nc1ccc(Oc2ccccc2)cc1,?,34.6,-18.3%,-6.7%,-5.3%
O=C(NCc1ccccc1Cl)c1cc([N+](=O)[O-])ccc1Cl,·,·,·,-0.4%,·
O=C(O)/C=C\c1ccc(Cn2ccnc2)cc1,?,·,-6.8%,-7.8%[20.9 µM],-4.4%[25.6 µM]
O=C1c2ccccc2NC(c2ccc(-c3cccc([N+](=O)[O-])c3)o2)N1O (configuration not stated),?,?,17.8µM*,14.1µM*,-29.9%
Cc1nnc(SC(C)C(=O)NCC2CCCO2)n1-c1ccccc1 (configuration not stated),?,?,-6.9%,?,3.2%
SMILES,LMNA splice mod,PNC assembly inh,HPGD inh,ALDH1A1 block,ALOX12 inhib
CCCn1c(/N=C/c2ccc3c(c2)OCO3)nc2ccccc21,4.8%,24.7,-24.1%,14.1µM*,4.7%
Brc1ccc(-c2csc(NNC3=NCCCCC3)n2)cc1,-3.7%,-21.8,·,11.2µM*,-29.4%
N#CCc1ccc(NS(=O)(=O)c2ccc(N3CCCC3=O)cc2)cc1,?,1.3,-5.2%,14.1µM*,-1.6%
CN(Cc1ccccc1)C(=O)Cn1c(=O)c2cccn2c2ccc(F)cc21,2.1%[46 µM],·,·,·,·
CC(C)[C@H](NC(=O)OC(C)(C)C)[C@@H](O)CC(=O)OC(C)(C)C,·,·,·,2.0%[13.5 µM],·
Cc1cc2ncn(CC(=O)O)c2cc1C,·,·,-10.0%,1.3%[13.5 µM],-2.8%[11.4 µM]
CN1CCN(C(=O)/C(C#N)=C/c2ccc(F)cc2)CC1,-2.5%[46 µM],·,·,1.78µM*,·
COc1cccc(N=C2SC(CC(=O)Nc3ccccc3)C(=O)N2Cc2ccccn2)c1 (configuration not stated),-14.9%[46 µM],·,·,8.91µM*,·
O=c1c(O)c(-c2ccc(O)cc2O)oc2cc(O)cc(O)c12,-2.2%,-22.4,-24.4%,-12.7%,-19.4%
Cc1cc(C)c2c(C)c(C(=O)NCc3ccncc3)oc2c1,?,-100.0*,-24.1%,1.2%,5.4%
CCCCCCC1=Cc2cc(OC)c(OC)cc2C(CC(=O)/C=C/OC)O1 (configuration not stated),·,·,·,-2.0%[13.5 µM],·
O=C1C=C(c2ccccc2)C(=O)N1Nc1ccccc1,-10.5%,-8.7,?,22.4µM*,?
Cc1ccc(C(=N)c2ccccc2Cc2cccc3ccccc23)c2ccccc12,·,·,0.7%,2.9%[13.5 µM],4.0%[11.4 µM]
COc1ccc(C2=CC(=O)CC(c3ccccc3)C2)cc1 (configuration not stated),13.8%[46 µM],·,·,?,·
CC(N)CN (configuration not stated),·,·,-10.3%,?,-0.6%
CC(=O)Nc1ccc(S(=O)(=O)N2CCC(n3c(C)nc4cccnc43)CC2)cc1,4.3%[46 µM],·,·,·,·
Cc1ccc2cc(CN(CCN(C)C)C(=S)Nc3ccccc3)c(=O)[nH]c2c1C,?,·,·,2.0%,·
CCCc1cc(=O)[nH]c(SCc2cc(=O)oc3cc(C)c(C(C)C)cc23)n1,?,-7.5,15.8µM*,?,0.3%
O=C(CCn1c(=O)c2ccccc2n(Cc2cccc([N+](=O)[O-])c2)c1=O)N1CCc2ccccc2C1,-5.0%,43.5,15.8µM*,?,1.5%
O=C(Nc1ccc(-n2nncc2-c2ccco2)cc1)c1cccc(F)c1,-2.0%,12.2,12.6µM*,?,-7.6%
COc1ccccc1CNC(=O)C(=O)NCC(c1cccs1)S(=O)(=O)c1ccc(F)cc1 (configuration not stated),-15.2%[46 µM],·,·,·,·
Cc1ccccc1-c1cc(Nc2ccc(F)cc2)ncn1,-12.5%,·,14.1µM*,-4.9%,-2.3%
Cc1cc(Nc2ccc(C)c(C)c2)n2nc(C)nc2n1,?,-20.4,-26.4%,?,-1.9%
C=CCn1c(SCC(=O)c2cccs2)nnc1-c1cccc(OC)c1,2.6%,12.8,20µM*,?,-14.8%
